# Columns and labels:
# Test in all cases: DAPPL (digital affinity profiling via proximity ligation, sequencing); 10 mM Tris-HCl pH 7.5, 50 mM NaCl, 1 mM DTT, 4% glycerol, room temperature, 30 min; GST-TFs on glutathione beads, 16-mer random dsDNA library, 0.1% formaldehyde crosslink after washing; high values mean tight binding
# FLI1 = biological target: T1, FLI1 (Homo sapiens, UniProt Q01543 1-452); conditions: protein: recombinant; tags: N-terminal GST; dsDNA, one strand shown
# T1 sequence: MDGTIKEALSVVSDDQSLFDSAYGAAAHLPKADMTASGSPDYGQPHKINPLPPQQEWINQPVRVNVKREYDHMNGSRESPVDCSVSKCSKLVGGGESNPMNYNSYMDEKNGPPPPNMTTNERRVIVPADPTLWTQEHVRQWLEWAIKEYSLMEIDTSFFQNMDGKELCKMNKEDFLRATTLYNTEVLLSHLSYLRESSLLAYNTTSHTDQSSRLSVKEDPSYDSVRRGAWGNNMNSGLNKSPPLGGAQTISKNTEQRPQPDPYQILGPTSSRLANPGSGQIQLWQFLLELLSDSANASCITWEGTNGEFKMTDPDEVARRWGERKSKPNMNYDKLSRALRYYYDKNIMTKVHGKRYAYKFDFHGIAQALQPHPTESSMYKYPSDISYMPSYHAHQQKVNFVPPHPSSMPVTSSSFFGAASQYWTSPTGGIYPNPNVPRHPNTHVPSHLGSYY
# In short: (§1)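 Sequencing on an Illumina NextSeq500 followed washing, crosslinking with 0.1% formaldehyde, proximity ligation (BsaI/T4 ligase, 1 h, 37 °C) and PCR amplification of pools that had been incubated for 30 min at room temperature with 200 nmole of a random double-stranded 16-mer DNA library in Tris/NaCl/DTT/glycerol buffer. Each pool held DNA-barcoded human transcription factors, expressed in yeast as GST fusions and captured on glutathione beads, plus a tag-only sample. Binding signal is a hexamer's read frequency for a factor divided by its frequency in the tag-only sample.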
# ELK1 = biological target: T2, ELK1 (Homo sapiens, UniProt P19419 1-428); conditions: protein: recombinant; tags: N-terminal GST; dsDNA, one strand shown
# T2 sequence: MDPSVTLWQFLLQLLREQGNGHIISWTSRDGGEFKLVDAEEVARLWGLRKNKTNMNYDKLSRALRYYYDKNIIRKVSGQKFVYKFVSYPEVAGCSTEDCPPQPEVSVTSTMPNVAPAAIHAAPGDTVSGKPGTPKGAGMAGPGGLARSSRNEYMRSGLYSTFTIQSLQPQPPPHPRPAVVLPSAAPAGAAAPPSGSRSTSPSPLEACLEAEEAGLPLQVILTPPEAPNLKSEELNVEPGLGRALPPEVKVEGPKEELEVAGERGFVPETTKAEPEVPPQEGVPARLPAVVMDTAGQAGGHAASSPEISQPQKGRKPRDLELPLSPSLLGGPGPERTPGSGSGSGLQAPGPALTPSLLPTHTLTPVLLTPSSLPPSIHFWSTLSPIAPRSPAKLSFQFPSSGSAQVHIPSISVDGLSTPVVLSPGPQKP
# In short: as §1
# GABPA = biological target: T3, GABPA (Homo sapiens, UniProt Q06546 1-454); conditions: protein: recombinant; tags: N-terminal GST; dsDNA, one strand shown
# T3 sequence: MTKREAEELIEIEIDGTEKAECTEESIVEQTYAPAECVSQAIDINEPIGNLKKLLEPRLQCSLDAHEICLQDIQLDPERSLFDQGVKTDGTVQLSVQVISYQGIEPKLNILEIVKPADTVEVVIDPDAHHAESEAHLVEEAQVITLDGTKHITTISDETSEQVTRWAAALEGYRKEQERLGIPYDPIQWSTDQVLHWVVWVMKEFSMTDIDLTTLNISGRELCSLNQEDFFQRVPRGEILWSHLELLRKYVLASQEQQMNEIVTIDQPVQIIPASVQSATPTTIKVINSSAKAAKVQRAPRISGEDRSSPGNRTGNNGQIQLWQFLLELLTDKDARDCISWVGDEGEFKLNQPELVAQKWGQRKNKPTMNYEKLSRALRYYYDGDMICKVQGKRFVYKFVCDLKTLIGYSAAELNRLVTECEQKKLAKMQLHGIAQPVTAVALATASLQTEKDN
# In short: as §1
# ERG = biological target: T4, ERG (Homo sapiens, UniProt P11308 1-479); conditions: protein: recombinant; tags: N-terminal GST; dsDNA, one strand shown
# T4 sequence: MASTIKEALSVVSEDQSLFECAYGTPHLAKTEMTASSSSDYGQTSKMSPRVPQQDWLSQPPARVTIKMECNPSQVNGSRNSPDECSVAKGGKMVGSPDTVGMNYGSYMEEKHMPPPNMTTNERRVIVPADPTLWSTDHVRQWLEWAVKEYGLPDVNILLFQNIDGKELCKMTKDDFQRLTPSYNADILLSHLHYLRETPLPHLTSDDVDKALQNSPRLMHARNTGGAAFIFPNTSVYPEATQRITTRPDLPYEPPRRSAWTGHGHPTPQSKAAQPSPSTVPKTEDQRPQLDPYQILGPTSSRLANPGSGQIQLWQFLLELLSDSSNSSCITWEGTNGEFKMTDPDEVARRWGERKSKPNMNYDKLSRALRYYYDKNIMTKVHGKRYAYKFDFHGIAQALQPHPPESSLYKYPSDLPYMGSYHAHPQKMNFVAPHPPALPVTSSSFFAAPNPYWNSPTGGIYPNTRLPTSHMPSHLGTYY
# In short: as §1
# ELF1 = ELF1 (Homo sapiens, UniProt P32519 1-619); conditions: protein: recombinant; tags: N-terminal GST; dsDNA, one strand shown
# Sequence of ELF1 (P32519 whole entry): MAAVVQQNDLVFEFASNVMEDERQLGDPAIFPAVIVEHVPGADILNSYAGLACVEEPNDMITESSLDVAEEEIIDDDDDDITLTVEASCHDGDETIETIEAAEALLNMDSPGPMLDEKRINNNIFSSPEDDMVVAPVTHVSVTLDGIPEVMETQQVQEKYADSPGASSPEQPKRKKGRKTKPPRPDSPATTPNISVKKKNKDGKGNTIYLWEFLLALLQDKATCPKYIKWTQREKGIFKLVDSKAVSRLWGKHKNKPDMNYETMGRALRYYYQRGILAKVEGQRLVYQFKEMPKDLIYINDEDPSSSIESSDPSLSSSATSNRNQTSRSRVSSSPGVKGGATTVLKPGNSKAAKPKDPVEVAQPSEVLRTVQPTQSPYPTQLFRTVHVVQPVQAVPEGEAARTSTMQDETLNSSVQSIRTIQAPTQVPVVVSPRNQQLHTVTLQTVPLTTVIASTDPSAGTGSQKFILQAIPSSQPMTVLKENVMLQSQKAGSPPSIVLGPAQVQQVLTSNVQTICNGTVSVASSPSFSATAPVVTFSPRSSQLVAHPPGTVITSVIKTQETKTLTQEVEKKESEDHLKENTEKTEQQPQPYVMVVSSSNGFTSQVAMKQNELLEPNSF
# In short: as §1
# EHF = biological target: T5, EHF (Homo sapiens, UniProt Q9NZC4 1-300); conditions: protein: recombinant; tags: N-terminal GST; dsDNA, one strand shown
# T5 sequence: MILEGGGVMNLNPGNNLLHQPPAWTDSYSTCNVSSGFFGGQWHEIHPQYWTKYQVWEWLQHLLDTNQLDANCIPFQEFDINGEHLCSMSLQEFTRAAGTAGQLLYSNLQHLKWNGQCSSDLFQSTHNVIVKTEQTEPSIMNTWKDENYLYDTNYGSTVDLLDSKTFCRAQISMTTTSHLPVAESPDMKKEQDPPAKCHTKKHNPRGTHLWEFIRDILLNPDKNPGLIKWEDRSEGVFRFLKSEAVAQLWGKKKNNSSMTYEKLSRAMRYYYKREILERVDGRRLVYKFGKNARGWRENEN
# In short: as §1
# SPI1 = SPI1 (Homo sapiens, UniProt P17947 1-270); conditions: protein: recombinant; tags: N-terminal GST; dsDNA, one strand shown
# In short: as §1
# SPIB = SPIB (Homo sapiens, UniProt Q01892 1-262); conditions: protein: recombinant; tags: N-terminal GST; dsDNA, one strand shown
# Sequence of SPIB (Q01892 whole entry): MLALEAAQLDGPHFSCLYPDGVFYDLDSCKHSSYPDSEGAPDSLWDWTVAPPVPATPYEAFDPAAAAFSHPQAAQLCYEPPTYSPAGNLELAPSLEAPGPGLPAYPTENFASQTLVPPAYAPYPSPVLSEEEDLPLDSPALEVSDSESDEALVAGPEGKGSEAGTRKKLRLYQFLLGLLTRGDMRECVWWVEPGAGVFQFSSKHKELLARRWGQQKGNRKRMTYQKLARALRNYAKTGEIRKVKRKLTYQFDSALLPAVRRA
# In short: as §1
# ELK3 = biological target: T6, ELK3 (Homo sapiens, UniProt P41970 1-407); conditions: protein: recombinant; tags: N-terminal GST; dsDNA, one strand shown
# T6 sequence: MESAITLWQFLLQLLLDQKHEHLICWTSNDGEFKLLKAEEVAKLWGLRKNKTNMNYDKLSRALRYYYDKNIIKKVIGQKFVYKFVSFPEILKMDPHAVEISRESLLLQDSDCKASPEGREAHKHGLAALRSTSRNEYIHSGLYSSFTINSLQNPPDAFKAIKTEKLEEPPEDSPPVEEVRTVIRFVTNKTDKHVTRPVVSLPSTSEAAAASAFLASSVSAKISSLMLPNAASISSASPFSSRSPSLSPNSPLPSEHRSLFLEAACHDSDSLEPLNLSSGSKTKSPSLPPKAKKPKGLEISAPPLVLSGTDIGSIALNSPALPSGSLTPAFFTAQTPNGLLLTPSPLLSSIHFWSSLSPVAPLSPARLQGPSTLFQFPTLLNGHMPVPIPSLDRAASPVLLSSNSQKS
# In short: as §1
# FEV = biological target: T7, FEV (Homo sapiens, UniProt Q99581 1-238); conditions: protein: recombinant; tags: N-terminal GST; dsDNA, one strand shown
# T7 sequence: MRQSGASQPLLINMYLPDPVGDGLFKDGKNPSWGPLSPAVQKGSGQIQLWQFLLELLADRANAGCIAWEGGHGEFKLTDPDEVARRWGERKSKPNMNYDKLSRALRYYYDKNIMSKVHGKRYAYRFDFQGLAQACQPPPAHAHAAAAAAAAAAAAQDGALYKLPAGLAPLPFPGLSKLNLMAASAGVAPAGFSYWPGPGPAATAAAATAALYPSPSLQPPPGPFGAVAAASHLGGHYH
# In short: as §1
# ETV5 = ETV5 (Homo sapiens, UniProt P41161 1-510); conditions: protein: recombinant; tags: N-terminal GST; dsDNA, one strand shown
# Sequence of ETV5 (P41161 whole entry): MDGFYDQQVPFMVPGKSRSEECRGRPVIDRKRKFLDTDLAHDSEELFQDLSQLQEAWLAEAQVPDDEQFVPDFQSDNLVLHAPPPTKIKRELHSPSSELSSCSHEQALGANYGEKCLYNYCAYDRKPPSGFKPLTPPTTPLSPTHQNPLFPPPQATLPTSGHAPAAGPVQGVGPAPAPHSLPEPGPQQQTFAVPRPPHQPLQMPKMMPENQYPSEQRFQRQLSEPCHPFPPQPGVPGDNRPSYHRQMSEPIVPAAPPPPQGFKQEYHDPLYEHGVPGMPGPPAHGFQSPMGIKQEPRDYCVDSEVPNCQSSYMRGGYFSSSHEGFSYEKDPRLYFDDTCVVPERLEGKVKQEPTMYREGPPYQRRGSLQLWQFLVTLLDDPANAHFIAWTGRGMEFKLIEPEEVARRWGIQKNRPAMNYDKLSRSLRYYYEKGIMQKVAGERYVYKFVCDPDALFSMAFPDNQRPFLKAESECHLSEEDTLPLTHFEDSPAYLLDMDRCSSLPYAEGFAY
# In short: as §1
# HSF1 = HSF1 (Homo sapiens, UniProt Q00613 1-529); conditions: protein: recombinant; tags: N-terminal GST; chain copies: 3; dsDNA, one strand shown
# Sequence of HSF1 (Q00613 whole entry): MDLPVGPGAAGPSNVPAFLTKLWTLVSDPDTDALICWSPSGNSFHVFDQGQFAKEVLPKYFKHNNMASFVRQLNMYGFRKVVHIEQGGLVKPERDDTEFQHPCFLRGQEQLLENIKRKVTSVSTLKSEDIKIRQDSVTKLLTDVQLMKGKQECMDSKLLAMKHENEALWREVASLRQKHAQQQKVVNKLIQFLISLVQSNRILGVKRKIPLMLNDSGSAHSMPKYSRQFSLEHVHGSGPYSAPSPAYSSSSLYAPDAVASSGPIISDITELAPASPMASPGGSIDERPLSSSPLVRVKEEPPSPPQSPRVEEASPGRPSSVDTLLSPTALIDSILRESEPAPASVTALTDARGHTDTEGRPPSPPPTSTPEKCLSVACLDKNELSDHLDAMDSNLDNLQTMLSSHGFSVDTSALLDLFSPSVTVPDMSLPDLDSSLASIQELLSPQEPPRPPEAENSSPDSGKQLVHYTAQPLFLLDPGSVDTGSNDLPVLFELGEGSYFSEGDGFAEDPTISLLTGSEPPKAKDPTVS
# In short: as §1
# SPIC = biological target: T8, SPIC (Homo sapiens, UniProt Q8N5J4 1-248); conditions: protein: recombinant; tags: N-terminal GST; dsDNA, one strand shown
# T8 sequence: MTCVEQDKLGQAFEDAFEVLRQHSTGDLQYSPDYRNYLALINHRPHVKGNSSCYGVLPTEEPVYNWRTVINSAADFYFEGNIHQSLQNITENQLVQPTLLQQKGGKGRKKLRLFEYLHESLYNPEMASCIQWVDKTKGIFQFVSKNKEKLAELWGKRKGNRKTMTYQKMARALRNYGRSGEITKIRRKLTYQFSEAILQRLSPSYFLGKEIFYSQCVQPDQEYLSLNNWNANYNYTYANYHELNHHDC
# In short: as §1
# ELF4 = ELF4 (Homo sapiens, UniProt Q99607 1-663); conditions: protein: recombinant; tags: N-terminal GST; dsDNA, one strand shown
# Sequence of ELF4 (Q99607 whole entry): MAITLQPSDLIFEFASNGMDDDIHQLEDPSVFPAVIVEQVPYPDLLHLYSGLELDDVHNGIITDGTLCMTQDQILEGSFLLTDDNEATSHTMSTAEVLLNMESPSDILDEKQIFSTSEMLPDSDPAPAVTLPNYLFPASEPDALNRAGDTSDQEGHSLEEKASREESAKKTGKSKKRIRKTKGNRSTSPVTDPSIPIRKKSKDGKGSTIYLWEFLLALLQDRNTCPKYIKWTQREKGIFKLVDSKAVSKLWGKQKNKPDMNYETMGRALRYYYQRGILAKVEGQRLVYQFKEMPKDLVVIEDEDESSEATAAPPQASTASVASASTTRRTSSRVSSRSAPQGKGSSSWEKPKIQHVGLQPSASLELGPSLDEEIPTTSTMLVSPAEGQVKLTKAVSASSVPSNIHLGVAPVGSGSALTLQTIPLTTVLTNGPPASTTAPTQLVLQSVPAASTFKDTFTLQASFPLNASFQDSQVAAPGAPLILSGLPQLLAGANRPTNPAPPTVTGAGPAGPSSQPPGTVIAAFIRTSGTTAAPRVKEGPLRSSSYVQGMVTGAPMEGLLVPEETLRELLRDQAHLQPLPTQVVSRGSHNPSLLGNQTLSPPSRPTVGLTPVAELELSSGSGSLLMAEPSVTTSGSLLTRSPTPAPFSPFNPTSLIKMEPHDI
# In short: as §1
# ELK4 = biological target: T9, ELK4 (Homo sapiens, UniProt P28324-2 1-405); conditions: protein: recombinant; tags: N-terminal GST; dsDNA, one strand shown
# T9 sequence: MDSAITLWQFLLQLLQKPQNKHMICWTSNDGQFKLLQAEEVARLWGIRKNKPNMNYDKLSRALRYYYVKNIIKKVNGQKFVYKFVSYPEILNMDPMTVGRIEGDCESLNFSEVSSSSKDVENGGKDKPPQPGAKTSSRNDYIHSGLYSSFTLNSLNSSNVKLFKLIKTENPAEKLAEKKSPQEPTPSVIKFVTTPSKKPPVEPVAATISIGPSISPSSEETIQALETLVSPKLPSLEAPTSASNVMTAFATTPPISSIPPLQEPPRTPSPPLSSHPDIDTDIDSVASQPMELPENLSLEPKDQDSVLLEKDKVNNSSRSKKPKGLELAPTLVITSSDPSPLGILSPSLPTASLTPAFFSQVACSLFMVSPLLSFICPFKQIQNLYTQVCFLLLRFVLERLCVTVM
# In short: as §1
# ETV2 = biological target: T10, ETV2 (Homo sapiens, UniProt O00321 1-342); conditions: protein: recombinant; tags: N-terminal GST; dsDNA, one strand shown
# T10 sequence: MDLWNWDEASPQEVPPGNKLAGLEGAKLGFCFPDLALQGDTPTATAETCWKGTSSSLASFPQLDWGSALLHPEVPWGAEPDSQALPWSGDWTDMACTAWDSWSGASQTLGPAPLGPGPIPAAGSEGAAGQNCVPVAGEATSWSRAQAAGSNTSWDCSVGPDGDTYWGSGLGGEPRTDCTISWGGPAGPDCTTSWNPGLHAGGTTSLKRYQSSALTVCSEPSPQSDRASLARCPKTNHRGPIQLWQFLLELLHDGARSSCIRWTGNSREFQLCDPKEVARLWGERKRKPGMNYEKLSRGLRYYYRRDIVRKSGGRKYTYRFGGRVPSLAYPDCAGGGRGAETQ
# In short: as §1
# ELF3 = biological target: T11, ELF3 (Homo sapiens, UniProt P78545 1-371); conditions: protein: recombinant; tags: N-terminal GST; dsDNA, one strand shown
# T11 sequence: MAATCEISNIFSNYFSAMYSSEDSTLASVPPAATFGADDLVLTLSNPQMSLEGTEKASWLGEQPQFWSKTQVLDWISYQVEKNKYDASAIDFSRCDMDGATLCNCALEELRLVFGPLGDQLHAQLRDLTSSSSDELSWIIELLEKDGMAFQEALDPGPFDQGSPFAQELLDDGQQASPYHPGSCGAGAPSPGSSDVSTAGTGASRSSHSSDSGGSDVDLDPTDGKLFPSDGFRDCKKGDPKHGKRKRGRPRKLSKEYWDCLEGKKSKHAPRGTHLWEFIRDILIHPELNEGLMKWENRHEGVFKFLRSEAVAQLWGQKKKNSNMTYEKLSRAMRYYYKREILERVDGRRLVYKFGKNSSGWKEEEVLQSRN
# In short: as §1
# CRX = CRX (Homo sapiens, UniProt O43186 1-299); conditions: protein: recombinant; tags: N-terminal GST; dsDNA, one strand shown
# Sequence of CRX (O43186 whole entry): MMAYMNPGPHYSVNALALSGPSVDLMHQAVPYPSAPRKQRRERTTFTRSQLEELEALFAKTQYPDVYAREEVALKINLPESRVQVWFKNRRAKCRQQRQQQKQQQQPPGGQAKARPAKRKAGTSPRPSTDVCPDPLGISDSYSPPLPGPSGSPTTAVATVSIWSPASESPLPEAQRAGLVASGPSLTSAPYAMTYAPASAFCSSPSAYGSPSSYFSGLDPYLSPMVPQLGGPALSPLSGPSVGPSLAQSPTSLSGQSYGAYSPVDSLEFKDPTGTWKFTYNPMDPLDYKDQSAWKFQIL
# In short: as §1
# ETV1 = ETV1 (Homo sapiens, UniProt P50549 1-477); conditions: protein: recombinant; tags: N-terminal GST; dsDNA, one strand shown
# Sequence of ETV1 (P50549 whole entry): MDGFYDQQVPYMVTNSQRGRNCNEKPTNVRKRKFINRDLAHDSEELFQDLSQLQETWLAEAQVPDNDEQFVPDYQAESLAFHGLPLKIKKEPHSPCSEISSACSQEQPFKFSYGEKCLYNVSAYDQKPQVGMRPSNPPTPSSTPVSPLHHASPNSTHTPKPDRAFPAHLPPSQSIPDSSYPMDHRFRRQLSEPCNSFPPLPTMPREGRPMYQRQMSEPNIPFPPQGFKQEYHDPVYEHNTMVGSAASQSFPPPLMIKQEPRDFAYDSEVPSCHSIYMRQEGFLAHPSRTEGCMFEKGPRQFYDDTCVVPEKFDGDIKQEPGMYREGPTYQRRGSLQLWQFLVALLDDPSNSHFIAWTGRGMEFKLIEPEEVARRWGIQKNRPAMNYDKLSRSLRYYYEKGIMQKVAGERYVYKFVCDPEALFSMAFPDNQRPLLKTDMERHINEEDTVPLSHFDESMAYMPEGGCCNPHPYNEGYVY
# In short: as §1
sequence,measurement,setting,value
AACTCC,binding signal,FLI1,"1.47 fold enrichment (6-mer frequency, TF over GST control)"
same,binding signal,ELK1,"1.29 fold enrichment (6-mer frequency, TF over GST control)"
same,binding signal,GABPA,"1.39 fold enrichment (6-mer frequency, TF over GST control)"
same,binding signal,ERG,"1.32 fold enrichment (6-mer frequency, TF over GST control)"
same,binding signal,ELF1,"1.35 fold enrichment (6-mer frequency, TF over GST control)"
same,binding signal,EHF,"1.3 fold enrichment (6-mer frequency, TF over GST control)"
same,binding signal,SPI1,"1.34 fold enrichment (6-mer frequency, TF over GST control)"
same,binding signal,SPIB,"1.32 fold enrichment (6-mer frequency, TF over GST control)"
same,binding signal,ELK3,"1.38 fold enrichment (6-mer frequency, TF over GST control)"
same,binding signal,FEV,"1.32 fold enrichment (6-mer frequency, TF over GST control)"
same,binding signal,ETV5,"1.32 fold enrichment (6-mer frequency, TF over GST control)"
same,binding signal,HSF1,"1.23 fold enrichment (6-mer frequency, TF over GST control)"
same,binding signal,SPIC,"1.32 fold enrichment (6-mer frequency, TF over GST control)"
same,binding signal,ELF4,"1.3 fold enrichment (6-mer frequency, TF over GST control)"
same,binding signal,ELK4,"1.13 fold enrichment (6-mer frequency, TF over GST control)"
same,binding signal,ETV2,"1.23 fold enrichment (6-mer frequency, TF over GST control)"
same,binding signal,ELF3,"1.13 fold enrichment (6-mer frequency, TF over GST control)"
same,binding signal,CRX,"1.19 fold enrichment (6-mer frequency, TF over GST control)"
same,binding signal,ETV1,"1.26 fold enrichment (6-mer frequency, TF over GST control)"
